Results as given in PubChem BioAssay AID1053133 (Broad Institute, 2014).
“And” between values parts separate entries of the source, which are not always exact repeats. Equal values may be shown once. Out of some 89,000 compounds screened, about 10 (0.01%) were called active. Not shown: some 10% with an inconclusive outcome. No stated cut-off is given here; in the data, active means activity change below about -37% (passing the limit was not always enough); inconclusive means no clear call, values can overlap the other calls; tested in A549 cells. Only a sample is shown.

Experiment: Vaccinia orthopox stage-specific inhibition, primary screen, cell-based, single point (AID 1053133)
Conditions: Vaccinia-infected cells, mCherry/Venus stage reporter fluorescence, stronger effect = lower value, concentration not given here; activity change (Venus): measured here: Venus reporter, other viral stage

SMILES	activity change (Venus)	activity change (mCherry)
Cc1ccc(F)cc1S(=O)(=O)N[C@@H]1CCN(Cc2ccc(-c3ccccc3)cc2)C1	-24.3%	-23.2% (inactive)
C[C@@H](NC(=O)C[C@H]1C[C@@H]2c3cc(NC(=O)Nc4ccccc4F)ccc3O[C@@H]2[C@H](CO)O1)c1ccccc1	0.165%	4.14% (inactive)
O=C(C[C@@H]1C[C@H]2c3cc(NC(=O)NC4CCCCC4)ccc3O[C@H]2[C@H](CO)O1)NCc1ccncc1	10.9%	-4.22% (inactive)
COc1ccccc1NC(=O)N(C)C[C@H]1Oc2cc(Br)ccc2S(=O)(=O)N([C@H](C)CO)C[C@@H]1C	-7.91% and 3.04%	-12.3% (inactive) and -2.64% (inactive)
O=C(C[C@@H]1CC[C@@H]2[C@H](COC[C@H](O)CN2C(=O)C2CC2)O1)NCc1ccncc1	-2.42%	0.733% (inactive)
COCC#Cc1ccc2c(c1)O[C@@H](CN(C)C(=O)Nc1ccccc1F)[C@H](C)CN([C@H](C)CO)S2(=O)=O	11.6%	9.91% (inactive)
CN1C(=O)c2cc(NC(=O)c3ccccc3)ccc2OC[C@H]2O[C@@H](CC(=O)O)CC[C@@H]21	4.29%	9.5% (inactive)
O=C(c1ccccn1)N1CC2(C1)[C@H](c1ccccc1)[C@H](CO)N2C(=O)C1CCCC1	-9.04%	-13.9% (inactive)
Cc1noc(C)c1NC(=O)N[C@@H]1CC[C@H](CC(=O)Nc2ccccc2)O[C@H]1CO	10.3%	4.56% (inactive)
COc1ccc2c3c([nH]c2c1)[C@@H](CO)N(C(=O)c1cccc(F)c1)CC31CN(C(C)=O)C1	-6.3%	16.8% (inactive)
CCC(=O)Nc1ccc2c(c1)OC[C@@H](C)N(Cc1ccccn1)C[C@H](C)[C@@H](OC)CN(C)C2=O	5.46%	6.05% (inactive)
C[C@@H]1CN([C@H](C)CO)S(=O)(=O)c2ccc(C#CCC3CCCC3)cc2O[C@H]1CN(C)Cc1ccc(C(=O)O)cc1	-4.35%	11.2% (inactive)
O=C(C[C@H]1CC[C@@H]2[C@H](COC[C@@H](O)CN2CC2CC2)O1)NCC1CC1	15.8%	11.7% (inactive)
C[C@H](CO)N1C[C@H](C)[C@@H](CN(C)C(=O)Nc2ccc3c(c2)OCO3)OCCCC[C@H](C)Oc2ccc(NS(=O)(=O)c3cn(C)cn3)cc2C1=O	3.74%	11.2% (inactive)
CO[C@H]1CN(C)C(=O)c2ccc(NC(=O)c3cc(C)on3)cc2OC[C@@H](C)NC[C@@H]1C	4.97%	2.62% (inactive)
CCCc1cn(CC[C@H]2CC[C@@H](NS(=O)(=O)c3ccccc3Cl)[C@@H](CO)O2)nn1	1.1%	5.97% (inactive)
CCNC(=O)[C@H]1[C@H](CO)[C@H]2Cn3c(ccc(/C=C/c4ccccc4)c3=O)[C@@H]1N2C(=O)C1CCC1	12.9%	11.2% (inactive)
O=C(C[C@H]1C=C[C@@H](NC(=O)C2CCOCC2)[C@@H](CO)O1)NCC1CCCCC1	1.03%	8.68% (inactive)
O=C(CC1CC1)Nc1ccc2c(c1)[C@@H]1C[C@@H](CC(=O)NC3CCCCC3)O[C@@H](CO)[C@@H]1O2	-4.69%	-3.33% (inactive)

SMILES	activity change (Venus)	activity change (mCherry)
O=C(Nc1cc(F)ccc1F)N[C@@H]1C=C[C@@H](CC(=O)N2CCc3ccccc3C2)O[C@@H]1CO	-0.0639%	-17.7% (inactive)
C[C@H](CO)N1C[C@H](C)[C@@H](CN(C)C(=O)c2cnccn2)Oc2ncc(Br)cc2C1=O	-0.956%	2.65% (inactive)
CCCNC(=O)N(C)C[C@H]1Oc2cc(C3=CCCCC3)ccc2S(=O)(=O)N([C@H](C)CO)C[C@H]1C	-0.298%	-6.09% (inactive)
Cc1ccccc1S(=O)(=O)N[C@H]1CC[C@H](CCn2cc(-c3ccc(F)cc3)nn2)O[C@H]1CO	-25.8%	-28.8% (inactive)
C[C@H]1CCCCO[C@H](CN(C)S(=O)(=O)c2cn(C)cn2)[C@@H](C)CN([C@@H](C)CO)C(=O)c2cc(NC(=O)C3CCCCC3)ccc2O1	4.42%	9.05% (inactive)
O=C(Nc1nccs1)[C@@H]1[C@@H](CO)[C@@H]2Cn3c(ccc(-c4cccnc4)c3=O)[C@@H]2N1CC1CC1	2.33%	16.6% (inactive)
COc1cccc(-c2cnc3c(c2)C(=O)N([C@H](C)CO)C[C@H](C)[C@@H](CN(C)Cc2ccc(C(=O)O)cc2)O3)c1	12.8%	13.4% (inactive)
COc1ccccc1-c1cnc2c(c1)C(=O)N([C@H](C)CO)C[C@H](C)[C@@H](CN(C)C(=O)CC1CC1)O2	-0.21%	5.06% (inactive)
O=C(C[C@H]1CC[C@H]2[C@@H](COC[C@@H](O)CN2Cc2ccccc2F)O1)NCc1ccccc1F	2.5%	-8.36% (inactive)
O=C(C[C@H]1CC[C@H]2[C@@H](COC[C@@H](O)CN2S(=O)(=O)c2ccc(Cl)cc2)O1)NCCN1CCCCC1	2.96%	7.02% (inactive)
COCC#Cc1ccc(CC[C@H]2O[C@H]3CC[C@@H](CO)O[C@H]3C[C@H]2NC(=O)Nc2c(C)noc2C)cc1	12.1%	18.6% (inactive)
CC(=O)N(C)C[C@@H]1Oc2ncc(C#Cc3ccccn3)cc2C(=O)N([C@@H](C)CO)C[C@@H]1C	9.68%	7.16% (inactive)
O=C(Cc1ccncc1)NCC[C@H]1CC[C@H](NC(=O)Nc2cccc(F)c2)[C@H](CO)O1	5.2%	3.69% (inactive)
COc1ccc(NC(=O)Nc2ccc3c(c2)C(=O)N([C@@H](C)CO)C[C@@H](C)[C@@H](CN(C)C(=O)Nc2ccc(F)cc2)OCCCC[C@@H](C)O3)cc1	-5.96%	0.168% (inactive)
Cn1cnc(CCNC(=O)[C@H]2[C@H](CO)[C@H]3Cn4c(cccc4=O)[C@H]3N2C(=O)Nc2ccccc2)c1	5.32%	12% (inactive)
COc1ccc(S(=O)(=O)Nc2ccc3c(c2)C(=O)N([C@@H](C)CO)C[C@H](C)[C@H](CN(C)Cc2ccc(C(=O)O)cc2)OCCCC[C@@H](C)O3)cc1	19.1%	34.5% (inactive)
O=C(C1CCCC1)N1[C@H](CO)[C@@H]2c3ccccc3N(S(=O)(=O)c3ccccc3)C[C@@H]21	-0.835%	3.15% (inactive)
CCC(=O)N1CCC2(CC1)CN(Cc1ccc(Cl)cc1)[C@@H](CO)c1[nH]c3cc(OC)ccc3c12	3.95%	2.91% (inactive)
O=C(C[C@H]1CC[C@@H](NC(=O)c2ccc(F)cc2)[C@@H](CO)O1)NCc1ccncn1	6.42%	11.2% (inactive)

SMILES	activity change (Venus)	activity change (mCherry)
Cc1ccc(S(=O)(=O)NCC[C@@H]2CC[C@@H](NC(=O)CCN3CCCCC3)[C@@H](CO)O2)cc1	12.7%	18.4% (inactive)
Cc1ccccc1-c1ccc2c(c1)O[C@@H](CN(C)Cc1ccc(C(=O)O)cc1)[C@@H](C)CN([C@H](C)CO)S2(=O)=O	9.16% and -2.89%	13.4% (inactive) and 11.3% (inactive)
COC(=O)[C@@H]1[C@@H](CO)[C@@H]2Cn3c(ccc(C4=CCCC4)c3=O)[C@@H]2N1Cc1cncnc1	12.2%	12.2% (inactive)
C[C@H](O)C#Cc1ccc([C@@H]2[C@@H](CO)N3CCCCN(C(=O)c4ccc(F)cc4)C[C@H]23)cc1	-0.172%	24.9% (inactive)
COC(=O)C[C@H]1CC[C@H]2[C@H](COc3ccc(NC(=O)C4CC4)cc3C(=O)N2C)O1	8.69%	16.9% (inactive)
C[C@@H](NC(=O)C[C@H]1CC[C@H](NS(=O)(=O)c2cccc(F)c2)[C@H](CO)O1)c1ccccc1	2.54%	12.2% (inactive)
COc1ccc(NC(=O)N(C)C[C@@H]2OCCCC[C@H](C)Oc3ccc(NS(=O)(=O)c4cn(C)cn4)cc3C(=O)N([C@@H](C)CO)C[C@@H]2C)cc1	6.5%	16% (inactive)
CO[C@@H]1CN(C)C(=O)c2ccc(NS(=O)(=O)c3cccc(F)c3)cc2OC[C@H](C)N(C(=O)Cc2cccnc2)C[C@@H]1C	-6.63%	-1.85% (inactive)
CCCNC(=O)N1[C@H](C#N)[C@@H](c2ccccc2C2=CCCCC2)[C@@H]1CO	2.66%	-4.44% (inactive)
O=C(C[C@H]1CC[C@H](NC(=O)c2ccc(F)cc2)[C@@H](CO)O1)NCCc1ccncc1	-8.31%	6.53% (inactive)
CC(=O)N(C)C[C@@H]1Oc2cc(C#Cc3ccccc3F)ccc2S(=O)(=O)N([C@@H](C)CO)C[C@@H]1C	-24.5%	-31.1% (inactive)
CCCNC(=O)N[C@H]1C=C[C@@H](CC(=O)NC2CCCCC2)O[C@H]1CO	-1.05%	-4.3% (inactive)
CS(=O)(=O)Nc1ccc2c(c1)[C@H]1C[C@@H](CC(=O)N3CCOCC3)O[C@@H](CO)[C@H]1O2	11.4%	11% (inactive)
CC(C)NC(=O)N1[C@H](CO)[C@H](c2ccccc2)C12CN(C(=O)Cc1ccccc1)C2	4.09%	-7.19% (inactive)
COc1ccc2c3c([nH]c2c1)[C@@H](CO)N(C(=O)NC(C)C)CC31CCN(C(=O)c2ccccn2)CC1	4.18%	12.8% (inactive)
O=C(N[C@H]1CC[C@@H](CCn2cc(Cc3ccccc3)nn2)O[C@H]1CO)c1cnccn1	-8.51%	6.03% (inactive)
COc1ccc(-c2ccccc2[C@@H]2[C@@H](C#N)N(C(=O)NC3CCCC3)[C@H]2CO)cc1	-17.8%	-22.2% (inactive)
C[C@@H]1CN([C@H](C)CO)C(=O)c2cc(NC(=O)Nc3ccc(F)cc3)ccc2O[C@@H](C)CCCCO[C@@H]1CN(C)S(=O)(=O)c1cn(C)cn1	23.4%	41.6% (inactive)
CCN1[C@@H]2Cn3c(ccc(-c4cccc(OC)c4)c3=O)[C@H]1[C@@H](C(=O)N(C)C)[C@@H]2CO	15.1%	20% (inactive)
